The supplement of paper PMC12494721
Structures can show the parent of a compound that is named as a salt.

How the values were obtained:
Conditions in all cases: incubation time: 27 h, anaerobic, 37 °C;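 for the amine columns active = adjusted P below 0.05 in both replicates with a change the same way and a mean fold change under 0.8 or over 1.25; inactive = the rest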
Escherichia coli IAI1 [1] = experiment: growth (OD595) fold change vs plate DMSO controls (fold change (ratio)); higher = more growth
Outline: (§1)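 Growth is expressed as the fold change relative to the median of the DMSO control wells on each plate. Cultures in mGAM were grown anaerobically in 96-well plates for 27 h at 37 °C, shaken, and read at 595 nm. Readings were blank-subtracted, corrected for compound background with 20 µM compound solutions in water, and converted to OD with a calibration factor of 5. Fold changes above 1.5 were set to NA, and each value is the mean of 2 biological replicates.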

[2] = system: Klebsiella aerogenes DSM 30053; experiment: as above
Outline: as §1

[3] = system: Ruminococcus gnavus DSM 108212; experiment: as above
Outline: as §1

[4] = system: Klebsiella aerogenes DSM 30053; experiment: fold change of Histamine concentration vs plate DMSO controls (fold change (ratio)); higher = more amine produced, active = hit call of the paper (significant change in both replicates, either direction)
Outline: (§2)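 Each value is the fold change relative to DMSO-only wells on the same plate. Four gut bacterial strains were grown anaerobically in mGAM at 37 °C for 27 h in 80 µL wells, starting at OD 0.1 before a 1:1 dilution, with compounds at 20 µM final (sweeteners 50 µM). Whole cultures were extracted with cold acetonitrile/methanol containing 0.1% formic acid, centrifuged, and amines were quantified by LC–triple-quadrupole MS (dynamic MRM) against external calibration curves with within-batch drift correction. Values are means of 2 biological replicates.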

[5] = system: Ruminococcus gnavus DSM 108212; experiment: fold change of Tryptamine concentration vs plate DMSO controls (fold change (ratio)); higher = more amine produced, active = hit call of the paper (significant change in both replicates, either direction)
Outline: as §2

Escherichia coli IAI1 [6] = experiment: fold change of Putrescine concentration vs plate DMSO controls (fold change (ratio)); higher = more amine produced, active = hit call of the paper (significant change in both replicates, either direction)
Outline: as §2

[7] = system: Klebsiella aerogenes DSM 30053; experiment: as above
Outline: as §2

Escherichia coli IAI1 [8] = experiment: fold change of Cadaverine concentration vs plate DMSO controls (fold change (ratio)); higher = more amine produced, active = hit call of the paper (significant change in both replicates, either direction)
Outline: as §2

[9] = system: Klebsiella aerogenes DSM 30053; experiment: as above
Outline: as §2

[10] = system: Ruminococcus gnavus DSM 108212; experiment: fold change of 2-Phenylethylamine concentration vs plate DMSO controls (fold change (ratio)); higher = more amine produced, active = hit call of the paper (significant change in both replicates, either direction)
Outline: as §2

[11] = system: Clostridium sporogenes DSM 1664; experiment: fold change of Tryptamine concentration vs plate DMSO controls (fold change (ratio)); higher = more amine produced, active = hit call of the paper (significant change in both replicates, either direction)
Outline: as §2

[12] = system: Clostridium sporogenes DSM 1664; experiment: growth (OD595) fold change vs plate DMSO controls (fold change (ratio)); higher = more growth
Outline: as §1

Row | SMILES | growth (Escherichia coli IAI1 [1]) | growth [2] | growth [3] | fold change of Histamine concentration [4] | fold change of Tryptamine concentration [5] | fold change of Putrescine concentration (Escherichia coli IAI1 [6]) | fold change of Putrescine concentration [7] | fold change of Cadaverine concentration (Escherichia coli IAI1 [8]) | fold change of Cadaverine concentration [9] | fold change of 2-Phenylethylamine concentration [10] | fold change of Tryptamine concentration [11] | growth [12]
1 | CO/N=C(\C(=O)N[C@@H]1C(=O)N2C(C(=O)O)=C(C[N+]3(C)CCCC3)CS[C@H]12)c1csc(N)n1 [Cefepime hydrochloride] (20 µM) | 0 | 0.484 | 0 | 0.119 (active) | 0.0466 (active) | 0.285 (active) | 0.361 (active) | 0.884 (inactive) | 1.11 (inactive) | 0.0523 (active) | – | –
2 | Nc1nc2c(ncn2COCCO)c(=O)[nH]1 [Acyclovir] (20 µM) | 1.05 | 1 | 1.42 | 1.02 (inactive) | 1.15 (inactive) | 1.03 (inactive) | 0.983 (inactive) | 1 (inactive) | 1.05 (inactive) | 1.15 (inactive) | – | –
3 | CCN(CC)CCNC(=O)c1ccc(N)cc1 [Procainamide hydrochloride] (20 µM) | 0.979 | 1.2 | 0.827 | 0.834 (inactive) | – | 0.969 (inactive) | 0.987 (inactive) | 1.01 (inactive) | 1.04 (inactive) | 1.05 (inactive) | – | –
4 | CCC(C)C(C(=O)OCC[N+](C)(CC)CC)c1ccccc1 (stereo not drawn) [Valethamate bromide] (20 µM) | – | – | – | 1.03 (inactive) | 0.996 (inactive) | 1.05 (inactive) | 1.02 (inactive) | 1.03 (inactive) | 1 (inactive) | 0.963 (inactive) | 0.963 (inactive) | –
5 | COc1ccc(CCN(C)CCCC(C#N)(c2ccc(OC)c(OC)c2)C(C)C)cc1OC (stereo not drawn) [Verapamil hydrochloride] (20 µM) | 1.13 | 0.758 | 1.01 | 0.942 (inactive) | 0.992 (inactive) | 1.05 (inactive) | 0.906 (inactive) | 0.978 (inactive) | 0.972 (inactive) | 0.95 (inactive) | – | –
6 | CCn1cc(C(=O)O)c(=O)c2cc(F)c(N3CCN(C)CC3)cc21 [Pefloxacin] (20 µM) | 0.0501 | 0.198 | 1.13 | 0.127 (active) | 0.915 (inactive) | 0.793 (inactive) | 1.05 (inactive) | 0.204 (active) | 0.972 (inactive) | 0.91 (inactive) | – | –
7 | CC[C@]12CCCN3CCc4c(n(c5ccccc45)[C@@](O)(C(=O)OC)C1)[C@@H]32 [Vincamine] (20 µM) | 1.01 | 1.05 | 0.949 | 1.01 (inactive) | 0.973 (inactive) | 0.996 (inactive) | 1 (inactive) | 1.02 (inactive) | 0.99 (inactive) | 0.942 (inactive) | – | –
8 | Cc1nnc(SCC2=C(C(=O)O)N3C(=O)[C@@H](NC(=O)Cn4cnnn4)[C@H]3SC2)s1 [Cefazolin sodium salt] (20 µM) | 0.0255 | 1.13 | 0.0483 | 0.645 (inactive) | 0.0727 (active) | 0.16 (active) | 1.03 (inactive) | 0.613 (active) | 1.05 (inactive) | 0.0761 (active) | – | –
9 | CN(CCOc1ccc(NS(C)(=O)=O)cc1)CCc1ccc(NS(C)(=O)=O)cc1 [Dofetilide] (20 µM) | 0.972 | 1.03 | 0.827 | 1 (inactive) | 1.04 (inactive) | 0.989 (inactive) | 0.984 (inactive) | 1.05 (inactive) | 1 (inactive) | 0.998 (inactive) | – | –
10 | CN1[C@@H]2CC[C@H]1CC(OC(=O)C(O)c1ccccc1)C2 (mixture of isomers) [(R,S) Homatropine hydrobromide] (20 µM) | – | – | – | 0.867 (inactive) | 0.99 (inactive) | 0.995 (inactive) | 0.995 (inactive) | 1.02 (inactive) | 1.02 (inactive) | 1.01 (inactive) | 1 (inactive) | –
11 | OC(c1cc(C(F)(F)F)nc2c(C(F)(F)F)cccc12)C1CCCCN1 (stereo not drawn) [Mefloquine hydrochloride] (20 µM) | 0.858 | 0.808 | 1 | – | – | – | – | – | – | – | – | 0.869
12 | Clc1cc(Cl)c(OCC#CI)cc1Cl [Haloprogin] (20 µM) | 0.942 | 0.967 | – | 1.01 (inactive) | 0.777 (inactive) | 1.09 (inactive) | 0.953 (inactive) | 1.04 (inactive) | 0.987 (inactive) | 0.861 (inactive) | 0.977 (inactive) | 0.986
13 | Clc1ccc(Nc2nnc(Cc3ccncc3)c3ccccc23)cc1 [Vatalanib] (20 µM) | 1.19 | 1.08 | – | 0.91 (inactive) | 1.02 (inactive) | 1.17 (inactive) | 0.942 (inactive) | 0.945 (inactive) | 1.02 (inactive) | 1.01 (inactive) | 1.12 (inactive) | 1.06
14 | CCN1CCN(C(=O)N[C@@H](C(=O)N[C@@H]2C(=O)N3C(C(=O)O)=C(CSc4nnnn4C)CS[C@H]23)c2ccc(O)cc2)C(=O)C1=O [Cefoperazone dihydrate] (20 µM) | 0.0154 | 0.724 | 0.0225 | 0.472 (active) | 0.0363 (active) | 0.451 (inactive) | 0.86 (inactive) | 1.36 (inactive) | 1.13 (inactive) | 0.0394 (active) | – | –
15 | NC(=O)c1cc[n+](CC2=C(C(=O)[O-])N3C(=O)[C@@H](NC(=O)[C@@H](c4ccccc4)S(=O)(=O)O)[C@H]3SC2)cc1 [Cefsulodin sodium salt] (20 µM) | 0.995 | 1.02 | – | 1 (inactive) | 0.796 (active) | 0.97 (inactive) | 1.01 (inactive) | 1.07 (inactive) | 1 (inactive) | 0.886 (inactive) | 0.876 (inactive) | 0.613
16 | CCc1c2c(nc3ccc(OC(=O)N4CCC(N5CCCCC5)CC4)cc13)-c1cc3c(c(=O)n1C2)COC(=O)[C@]3(O)CC [Irinotecan hydrochloride trihydrate] (20 µM) | 1.05 | 0.974 | 1.06 | 1.03 (inactive) | 0.937 (inactive) | 1.11 (inactive) | 1 (inactive) | 0.994 (inactive) | 0.988 (inactive) | 0.89 (inactive) | – | –
17 | O=C(O)CCNC(=O)c1ccccc1 [Betamipron] (20 µM) | 0.817 | 0.813 | 0.512 | 1.02 (inactive) | 1 (inactive) | 1.04 (inactive) | 1 (inactive) | 1.06 (inactive) | 1 (inactive) | 0.956 (inactive) | – | –
18 | Clc1ccccc1CN1CCc2sccc2C1 [Ticlopidine hydrochloride] (20 µM) | 0.944 | 0.958 | 1.18 | 1.01 (inactive) | 0.983 (inactive) | 1.01 (inactive) | 0.989 (inactive) | 0.934 (inactive) | 0.98 (inactive) | 0.977 (inactive) | – | –
19 | O=C(O)c1cn(C2CC2)c2cc(N3CCNCC3)c(F)cc2c1=O [Ciprofloxacin hydrochloride monohydrate] (20 µM) | 0 | 0 | 0.342 | 0.0661 (active) | 0.796 (inactive) | 0.53 (inactive) | 0.573 (inactive) | 0.176 (active) | 0.938 (inactive) | 0.863 (inactive) | – | –
20 | C[C@H](CS)C(=O)N1CCC[C@H]1C(=O)O [Captopril] (20 µM) | 0.976 | 1 | 0.851 | 1.01 (inactive) | 1.04 (inactive) | 0.963 (inactive) | 1 (inactive) | 1.01 (inactive) | 1 (inactive) | 1.04 (inactive) | – | –
21 | CC(=O)Nc1ccc(O)cc1 [Acetaminophen] (20 µM) | 0.986 | 0.999 | 0.921 | 0.998 (inactive) | – | 1.01 (inactive) | 1 (inactive) | 0.976 (inactive) | 0.993 (inactive) | 1.12 (inactive) | – | –
22 | CO/N=C(\C(=O)N[C@@H]1C(=O)N2C(C(=O)OC(C)OC(C)=O)=C(COC(N)=O)CS[C@H]12)c1ccco1 (stereo partly drawn) [Cefuroxime axetil] (20 µM) | 1.18 | 1.1 | – | 0.905 (inactive) | 0.936 (inactive) | 0.933 (inactive) | 1.05 (inactive) | 1.27 (active) | 1.02 (inactive) | 0.94 (inactive) | 1.03 (inactive) | 0.673
23 | CCOC(=O)C1=C(C)NC(C)=C(C(=O)OC)C1c1cccc(Cl)c1Cl (stereo not drawn) [Felodipine] (20 µM) | 1.09 | 1.04 | 0.215 | 0.96 (inactive) | 0.876 (inactive) | 1.04 (inactive) | 0.97 (inactive) | 0.893 (inactive) | 1.01 (inactive) | 0.903 (inactive) | – | –
24 | CC(C)(c1cc(Br)c(O)c(Br)c1)c1cc(Br)c(O)c(Br)c1 (20 µM) | 1.04 | 1.05 | – | 0.929 (inactive) | 0.366 (active) | 0.967 (inactive) | 1.01 (inactive) | 0.996 (inactive) | 1.04 (inactive) | 0.404 (inactive) | 0.0166 (active) | 0
25 | C=C[C@H]1CN2CC[C@H]1C[C@@H]2[C@@H](O)c1ccnc2ccc(OC)cc12 [Quinidine hydrochloride monohydrate] (20 µM) | 1.01 | 0.966 | 0.981 | 1.11 (inactive) | 0.978 (inactive) | 0.986 (inactive) | 1.05 (inactive) | 0.921 (inactive) | 0.987 (inactive) | 1 (inactive) | – | –
26 | CN(C)CCCN1c2ccccc2CCc2ccccc21 [Imipramine hydrochloride] (20 µM) | 1.15 | 1.08 | 1.34 | 0.866 (inactive) | 0.975 (inactive) | 1.02 (inactive) | 0.943 (inactive) | 0.976 (inactive) | 1.03 (inactive) | 0.963 (inactive) | – | –
27 | O=C1C(CC[S+]([O-])c2ccccc2)C(=O)N(c2ccccc2)N1c1ccccc1 (stereo not drawn) [Sulfinpyrazone] (20 µM) | 0.972 | 1.04 | 1.06 | 0.959 (inactive) | 0.904 (inactive) | 0.978 (inactive) | 1.04 (inactive) | 0.991 (inactive) | 1.01 (inactive) | 0.887 (inactive) | – | –
